From PubChem BioAssay
Cruzain Triton = inhibitors of Trypanosoma cruzi cruzain with detergent | P25779 | purified cruzain, Z-FR-AMC fluorescence, 0.01% Triton | Potency, µM, actives largely listed as inhibitors | 200,000 compounds, 0.43% hits | AID 1478; note: nearly all actives have a fitted effect of over 40% in size
Target sequence (P25779 123-467 limits assumed): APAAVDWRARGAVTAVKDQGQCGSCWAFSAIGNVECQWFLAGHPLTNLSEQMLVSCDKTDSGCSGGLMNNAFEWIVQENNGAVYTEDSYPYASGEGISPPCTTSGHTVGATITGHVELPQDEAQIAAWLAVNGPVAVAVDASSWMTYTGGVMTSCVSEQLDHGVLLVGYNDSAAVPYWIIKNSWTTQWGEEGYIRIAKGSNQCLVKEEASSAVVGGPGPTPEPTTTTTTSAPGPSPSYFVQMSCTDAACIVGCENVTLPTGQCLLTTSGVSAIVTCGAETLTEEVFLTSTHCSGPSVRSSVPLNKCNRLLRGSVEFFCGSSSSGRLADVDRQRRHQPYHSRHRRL
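Read-out: AMC fluorescence (360 nm excitation, 450 nm emission), four reads over 2 min, first-to-third difference used. Conditions: cruzain 1.5 nM, Z-FR-AMC 2 uM, pH 5.5 acetate, 5 mM DTT, 0.01% Triton X-100.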
NS1 inh = blocks influenza NS1 protein function. Potency, µM (top dose mostly 46.1 µM). 270,000 compounds, 0.4% hits. AID 2326; calls by dose curve; note: actives are rising curves; nearly all actives have a fitted effect of over 50% in size
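Recovery from NS1-induced slow growth read by OD600 in budding yeast switched to galactose assay medium (pH 6.0, -URA) at 1:100 dilution. Compound 23 nl per well; the matching strain lacking NS1 serves as control.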
Cruzain inh noDet = cruzain (T. cruzi) inhibition without detergent; Potency, µM, usual class: inhibitors; 200,000 compounds, 2.3% hits; purified cruzain, Z-FR-AMC fluorescence, no detergent; P25779; AID 1476; note: nearly all actives have a fitted effect of over 40% in size
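Detergent-free condition (0.00005% Triton X-100) in acetate buffer pH 5.5 with DTT. 1.5 nM enzyme and compound were pre-mixed 15 min, then 2 uM Z-FR-AMC substrate added; reaction progress from fluorescence change between first and third reads (60 s).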
Of the large screens only hits and unclear results are named; the others gave an inactive call. This excerpt belongs to a sample that is enriched for hits. Unless noted, calls come from the whole dose curve; as a rule, active = well fitted curve in the direction sought with a large enough effect; inconclusive = small, poorly fitted or top-dose-only effect, or another doubt; inactive = no such curve, though single readings can be large; an effect the other way counts as inactive or inconclusive.

O=C(/C=C/c1ccccc1)NC(=S)Nc1ccc2c3c(cccc13)CC2	Cruzain inh noDet 13µM
CCc1ccc2[nH]c3nc(SCc4nnc(-c5ccc(C)cc5)o4)nnc3c2c1	Cruzain inh noDet 13µM
O=C(Nc1ccc(Cl)cc1)c1ccc2oc(=O)n(Cc3ccccc3)c2c1	none (no result: NS1 inh)
C=CCn1c(COc2ccc(F)cc2)nnc1SCC(=O)N1CC(=O)Nc2ccccc21	none
CCCCC/C=C\C/C=C\C/C=C\C=C\C(=O)CCCC(=O)O	none (no result: NS1 inh)
COC(=O)[C@@]1(Cc2ccc(OC)cc2)[C@H]2c3cc(C(=O)N(C)C)n(CCc4ccc(O)c(OC)c4)c3C[C@H]2CN1C(=O)c1ccccc1	Cruzain inh noDet inconclusive (no result: NS1 inh)
Cc1ccc([N+](=O)[O-])cc1NC(=O)c1ccc(-c2ccccc2)cc1	NS1 inh inconclusive, Cruzain inh noDet 13µM
O=C=Nc1ccc(Cc2ccc(N=C=O)cc2)cc1	Cruzain inh noDet 16µM (no result: NS1 inh)
O=C(NC1CC(=O)N(c2ccc(F)cc2)C1)C1CC1 (configuration not stated)	none (no result: NS1 inh)
COc1ccc(-c2oc3ccc(C)cc3c(=O)c2O)cc1OC	none (no result: NS1 inh)
O=C=Nc1ccc(Cc2ccc(N=C=O)cc2)cc1 (tested in a mixture with another compound)	none
CC(=O)N/N=C/c1cc([N+](=O)[O-])ccc1OCCOc1ccccc1	none
Cc1cccc(CNc2ccnc(-c3ccccc3Cl)n2)c1	none (no result: NS1 inh)
O=c1oc2c(CN3CCOCC3)c(O)ccc2c2c1CCC2	Cruzain Triton inconclusive
COc1cccc(/C(O)=C/c2nc3ccc(C(=O)NCCc4cccc(C)c4)cc3[nH]c2=O)c1	Cruzain inh noDet 20µM
COc1cc(NC(=O)CN2CCN(c3ccccc3F)CC2)c(C)cc1[N+](=O)[O-]	Cruzain inh noDet 25.1µM
Nc1nc(SCC(=O)NCc2ccc(F)cc2)[nH]c(=O)c1NC(=O)c1ccc(Cl)cc1	Cruzain inh noDet 25.1µM
O=C(Cc1csc(Nc2nc(=S)[nH]c3ccccc23)n1)NCc1cccc(Cl)c1	Cruzain inh noDet 3.98µM
Cc1ccc(-c2csc(N(CC3CCCO3)C(=O)c3ccco3)n2)cc1 (configuration not stated)	none
CCOC(=O)c1ccc(N2C(=O)c3n[nH]c(C)c3C2c2ccc(OCC)cc2)cc1 (configuration not stated)	none (no result: NS1 inh)
OCC1O[C@@H](OC2C(O)C(CO)O[C@@]2(CO)O[C@@H]2OC(CO)C(O)C(O)C2O)C(O)C(O)C1O (some centres not stated)	none (no result: NS1 inh)
CCN(C(=O)Cn1c(SCC(=O)Nc2ccc(OC)cc2)nc2ccccc21)c1cccc(C)c1	Cruzain inh noDet inconclusive (no result: NS1 inh)
COc1ccc(C(C(=O)NC2CCCC2)N(C(=O)c2snc(-c3ccc(F)cc3)c2N)c2cccc(F)c2)cc1 (configuration not stated)	Cruzain inh noDet 10µM
CCOC(=O)c1c(-c2ccc(OC)c(OC)c2)csc1NC(=O)c1ccc(C)cc1	none (no result: NS1 inh)
CCOc1cc(NC(=S)Nc2cccc(OC)c2)c(OCC)cc1NC(=O)c1ccc(C)cc1	NS1 inh inconclusive, Cruzain inh noDet inconclusive
COC(=O)N1CCC2(CC1)CCN(C(c1ccccc1)c1ccccc1)CC2	none (no result: NS1 inh)
Cn1c(CCNC(=O)c2ccccc2)nc2ccccc21	Cruzain Triton 11µM
COc1ccc(C(C(=O)NC2CCCC2)N(C(=O)c2snc(-c3ccc(F)cc3)c2N)c2ccc(F)cc2)cc1 (configuration not stated)	Cruzain inh noDet 25.1µM
Cc1ccc(SCc2nc(N)nc(Nc3ccccc3C)n2)cc1C	none
CCOC(=O)c1c(S(=O)(=O)N2CCCC(C(=O)N3CCN(c4ccc(F)cc4)CC3)C2)c(C)n(C)c1C (configuration not stated)	Cruzain inh noDet inconclusive (no result: NS1 inh)
Cc1cc2c(cc1C)CSC(c1c(O)ccc3ccccc13)SC2	Cruzain inh noDet inconclusive
Cc1ccc(C2C3=C(CC(C)(C)CC3=O)Nc3[nH]c(=S)[nH]c(=O)c32)cc1 (configuration not stated)	NS1 inh 8.91µM
CCCc1cc(=O)oc2c(CN3CCCC3)c(O)ccc12	Cruzain Triton 25.1µM, Cruzain inh noDet inconclusive
CCCCn1c(SCC(=O)NCc2ccco2)nc2c(sc3ccccc32)c1=O	Cruzain inh noDet 10µM
Cc1ccc2c(CC(=O)Nc3ccc(N4CCN(C)CC4)cc3C)coc2c1	Cruzain inh noDet 25.1µM
O=C(CN1C(=O)/C(=C\c2ccc(F)cc2)Oc2ccccc21)NCc1ccco1	Cruzain Triton 25µM, Cruzain inh noDet 25µM
CC(C)(C)c1nc(SCC(=O)Nc2nc3c(s2)CCCC3)c2ccccc2n1	Cruzain inh noDet inconclusive
Cc1cc(C(=O)COC(=O)c2ccc(N)c([N+](=O)[O-])c2)c(C)n1-c1ccc2c(c1)OCO2	Cruzain inh noDet 12.6µM
O=C(NCC(c1ccc2c(c1)OCO2)N1CCN(c2ccccc2)CC1)C(=O)Nc1ccc(F)cc1 (configuration not stated)	none (no result: NS1 inh)
COc1cccc(-n2cc(C(=O)NCCc3cccc(C)c3)c3ccccc3c2=O)c1	none (no result: NS1 inh)
COc1cc(OC)c2c(=O)c(-c3ccccc3)coc2c1	none (no result: NS1 inh)
O=C(COC(=O)C(Cc1c[nH]c2ccccc12)NC(=O)c1ccc(Br)cc1)c1ccc(Cl)cc1 (configuration not stated)	Cruzain inh noDet inconclusive (no result: NS1 inh)
CC(C)c1ccc(/C=C/C(=O)Nc2nc3ccc([N+](=O)[O-])cc3s2)cc1	NS1 inh inconclusive, Cruzain inh noDet 3.98µM
CCc1ccc(OCC(=O)N(Cc2cccs2)c2ccc(Cl)cc2)cc1	none (no result: NS1 inh)
Cc1ccc(-n2ncc3c(Nc4cccc(Cl)c4)ncnc32)c(C)c1	none (no result: NS1 inh)
CC(=O)NC(Cc1c[nH]c2ccccc12)C(=O)OCC(=O)Nc1cc(C)on1 (configuration not stated)	none
Cc1cccc(OCCn2c(=O)n(C)c3ccccc32)c1	none
O=C1CC(c2nc(-c3ccc(Cl)cc3)no2)CN1c1ccc2c(c1)OCCO2 (configuration not stated)	none (no result: NS1 inh)
CC(SC1=NCCS1)C(=O)Nc1nnc(-c2ccc(Cl)cc2)s1 (configuration not stated)	none
NC(=S)NCCCC(N)C(=O)O (configuration not stated)	none
O=C(CCc1cn(Cc2ccc(F)cc2)c2ccccc12)NCCc1ccc(Cl)cc1	none (no result: NS1 inh)
Cc1nc(NC(=O)COC(=O)CCS(=O)(=O)c2ccccc2Cl)c(Cl)cc1Cl	Cruzain Triton 22.4µM
CC(C)c1ccc(NC(=O)COc2nnc(-c3cccs3)c(-c3cccs3)n2)cc1	none
CN(C)Cc1nsc(N(C)C)n1	none
O=C(Nc1ccc2nc(SCC(=O)N3CCc4ccccc43)sc2c1)c1cccc(Cl)c1	Cruzain inh noDet inconclusive (no result: NS1 inh)
CCOC(=O)C(Cc1c[nH]c2ccccc12)NC(=O)c1ccccc1Br (configuration not stated)	none (no result: Cruzain Triton, Cruzain inh noDet)
C=C[C@@H](C1=CC(=O)C(OC)=C(OC)C1=O)c1ccccc1	none (no result: NS1 inh)
CN(C)c1ccc(Nc2nc(N)c3ccccc3n2)cc1	none (no result: Cruzain Triton, Cruzain inh noDet)
CCc1ccc(/C=C2\SC(=S)N(CCCC(=O)Nc3ccccn3)C2=O)cc1	NS1 inh inconclusive
O=C(NCc1ccccc1)N[C@@H](Cc1ccccc1)C(=O)O	none
CCc1c(C)sc2c1CCN(C(=O)Nc1ccccc1C(=O)OC)C2c1ccc(F)cc1 (configuration not stated)	Cruzain inh noDet inconclusive (no result: NS1 inh)
COc1ccc(-c2cc3ccccc3oc2=O)cc1NC(=S)NC(=O)c1ccc2c(c1)OCCO2	Cruzain inh noDet 12.6µM
CCc1c(C)sc2c1CCN(C(=O)Nc1cc(Cl)c(OC)cc1OC)C2c1ccccc1 (configuration not stated)	Cruzain inh noDet 6.3µM (no result: NS1 inh)
